KCNQ2 enhance: potentiators of rat KCNQ2 potassium channel; hit rate 0.54% among 310,000; CHO-K1 KCNQ2, FluxOR thallium flux fluorescence; active compounds read high; B-score at 10 µM;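 active = fluorescence ratio B-score at least 3 SD of library B-scores, with initial fluorescence B-score within 3 of them, cut at about 5.3 in these data; same plate scores as AID 2156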;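 also: B-score of peak minus minimum over baseline fluorescence ratio after K+ and Tl+ stimulus; positive B-score means potentiation of KCNQ2 with more thallium influx and brighter signal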
KCNQ2 inh: rat KCNQ2 potassium channel inhibitors, primary screen, cell-based, CHO-K1, FluxOR thallium flux, B-score; B-score at 10 µM; hit rate 1.1% among 310,000; Potassium voltage-gated channel subfamily KQT member 2 (Rattus norvegicus), O88943; 20 min; active compounds read low;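 active = fluorescence ratio B-score at most minus 3 library SDs, with starting brightness B-score within 2 library SDs, cut at about -5.5 in these data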
Kir21 confirm: mouse Kir2.1 channel blockers, retest, confirmation, cell-based, FluxOR thallium flux, duplicate; Tl flux remaining, % of negative control (active compounds read low), % at 10 µM; Kir2.1-expressing cells, FluxOR thallium flux fluorescence; active compounds read low; shares compounds with KCNQ2 enhance; hit rate 41% among 2,300;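 active = Primary-screen hit whose thallium flux fell at least 3 control SD below untreated wells in both duplicates, with normal baseline fluorescence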;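 also: 0% = blank wells without stimulus and 100% = stimulated no-compound controls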
HEK293 Tl flux: alters thallium flux in parental HEK293 cells, Kir2.1 counter-screen. shares compounds with KCNQ2 enhance. FluxOR thallium flux fluorescence; 0% = unstimulated blank wells. FluxOR signal as % of negative control (100 = no effect), % at 10 µM. hit rate 19% among 2,300;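 active = dye signal at least 3 control SD above or below untreated wells in both duplicates, raw fluorescence within 3, either direction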;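 also: percent is based on the flux ratio of peak minus minimum fluorescence over baseline F0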
CHO-K1 ctr: nonspecific thallium flux increase in parental CHO-K1, confirmation, counter-screen for KCNQ2 potentiator project, cell-based, FluxOR thallium flux, duplicate. shares compounds with KCNQ2 enhance. parental CHO-K1 cells, FluxOR thallium flux fluorescence; zero = vehicle mean+3SD, 100% = vehicle-minus-blank window. activity increase over 3SD of controls, % at 10 µM. hit rate 43% among 1,200. AID 2282, 2010;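 active = signal rise of at least 3 SD above the untreated control mean, in both duplicate wells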;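 also: counter screen of KCNQ2 potentiator hits so any rise reflects channel-independent effects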
KCNQ1 pot spec: human KCNQ1 channel potentiation off-target, confirmation, selectivity assay for KCNQ2 potentiator project, cell-based, CHO, FluxOR thallium flux. shares compounds with KCNQ2 enhance. CHO KCNQ1 stable, FluxOR thallium flux fluorescence; beyond 3SD, as % of vehicle-control signal. activation over 3SD threshold, % at 10 µM. hit rate 28% among 1,200. AID 2283, 2010;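 active = fluorescence ratio rise of at least 3 SD of vehicle wells above their mean, in both replicate wells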;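 also: 0% = vehicle mean plus 3 SD and 100% = vehicle minus unstimulated blank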
KCNQ2 pot confirm: rat KCNQ2 channel potentiators, confirmation, cell-based, CHO, FluxOR thallium flux, duplicate; hit rate 68% among 1,200; potentiation, less the hit threshold, % at 10 µM; shares compounds with KCNQ2 enhance; CHO-KCNQ2 cells, FluxOR thallium flux fluorescence; AID 2287, 2010;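 active = fluorescence ratio rising 3 SD or more over the vehicle control mean in both replicates, plus primary screen hit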;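 also: peak minus minimum thallium fluorescence divided by baseline after K/Tl stimulus; 0% = vehicle mean plus 3 SD and 100% = vehicle minus unstimulated blank difference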
Kir2-1 sel: mouse Kir2.1 channel activation off-target, confirmation, selectivity assay for KCNQ2 potentiator project, cell-based, HEK293, FluxOR thallium flux; AID 2345, 2010; activity over 3SD threshold, % at 10 µM; shares compounds with KCNQ2 enhance; HEK293 Kir2.1, FluxOR thallium flux fluorescence; hit rate 2% among 1,200;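 active = fluorescence ratio rise of at least 3 SD above the vehicle-control mean, seen in both replicates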;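 also: 0% = vehicle mean plus 3 SD and 100% = vehicle minus no-stimulus blank window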
KCNQ2 W236L MoA: potentiators of retigabine-insensitive KCNQ2 W236L, mechanism study for KCNQ2 potentiator project, cell-based, rat KCNQ2 W236L, CHO, automated patch clamp | shares compounds with KCNQ2 enhance | automated patch clamp current | current increase over 3SD of negative controls (%), active compounds read high, % at 25 µM | hit rate 10% among 940;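 active = current increase at least 3 SD of the untreated controls above them in both duplicate recordings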
Target sequence (O88943 whole entry W236L, looked up): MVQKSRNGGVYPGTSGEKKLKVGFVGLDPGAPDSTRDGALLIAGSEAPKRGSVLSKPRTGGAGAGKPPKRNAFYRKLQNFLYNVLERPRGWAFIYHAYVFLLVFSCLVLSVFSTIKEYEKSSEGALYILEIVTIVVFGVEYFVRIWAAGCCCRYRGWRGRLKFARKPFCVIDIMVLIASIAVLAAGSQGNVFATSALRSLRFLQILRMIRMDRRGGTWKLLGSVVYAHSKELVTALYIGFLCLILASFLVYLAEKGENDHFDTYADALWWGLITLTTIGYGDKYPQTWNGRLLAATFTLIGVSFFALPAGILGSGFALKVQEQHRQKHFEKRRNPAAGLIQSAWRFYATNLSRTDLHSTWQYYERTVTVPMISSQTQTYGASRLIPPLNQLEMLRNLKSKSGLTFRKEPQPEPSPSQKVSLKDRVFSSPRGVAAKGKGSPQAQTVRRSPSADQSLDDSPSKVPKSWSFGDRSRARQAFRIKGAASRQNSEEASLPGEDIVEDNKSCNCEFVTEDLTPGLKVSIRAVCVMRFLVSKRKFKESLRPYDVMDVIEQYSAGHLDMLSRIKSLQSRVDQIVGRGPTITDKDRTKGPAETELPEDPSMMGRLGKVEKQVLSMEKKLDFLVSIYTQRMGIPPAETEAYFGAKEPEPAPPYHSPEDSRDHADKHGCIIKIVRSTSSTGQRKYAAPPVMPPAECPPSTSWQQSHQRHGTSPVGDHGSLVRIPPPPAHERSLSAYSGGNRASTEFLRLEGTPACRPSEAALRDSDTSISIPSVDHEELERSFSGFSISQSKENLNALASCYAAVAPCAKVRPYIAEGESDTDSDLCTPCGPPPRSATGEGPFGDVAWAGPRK
* hit, by the source's call. Sampled rows, rich in hits. Any-hit rate of the full collection: about 1.6%.

`Cc1cccc(NC(=O)CSc2ncnc3sc(C)c(C)c23)n1` gave KCNQ2 enhance 0.74 and KCNQ2 inh inactive.
For CCNS(=O)(=O)c1ccc(CCC(=O)NCc2ccccn2)cc1 the results were KCNQ2 enhance 0.01 and KCNQ2 inh inactive.
For Cc1ccc(NC(=O)C2CC2c2ccccc2)c([N+](=O)[O-])c1 (stereo not drawn) the results were KCNQ2 enhance 10.9*, KCNQ2 inh inactive, Kir21 confirm inactive, HEK293 Tl flux inactive, CHO-K1 ctr -15.0, KCNQ1 pot spec -9.5, KCNQ2 pot confirm 7.1*, Kir2-1 sel -37.6 and KCNQ2 W236L MoA 40.5%*.
For COc1ccc(NC(=O)CSc2nc3ccccc3c(=O)n2CCCN2CCCCC2)c(OC)c1 the results were KCNQ2 inh inactive, Kir21 confirm 62.5%* and HEK293 Tl flux inactive.
Screening CNc1nc(C)cc(C)c1S(=O)(=O)c1ccc(C)cc1 returned KCNQ2 inh inactive, Kir21 confirm inactive and HEK293 Tl flux inactive.
For COc1ccccc1NC(=O)CC12CC3CC(CC(Br)(C3)C1)C2 the results were KCNQ2 enhance 6.67*, KCNQ2 inh inactive, Kir21 confirm inactive, HEK293 Tl flux inactive, CHO-K1 ctr -3.1, KCNQ1 pot spec 41.0*, KCNQ2 pot confirm 23.0*, Kir2-1 sel -17.1 and KCNQ2 W236L MoA inactive.
`Clc1ccc(-c2nnc(-c3ccccc3)c(-c3c[nH]c4ccccc34)n2)cc1` gave KCNQ2 enhance 1.13 and KCNQ2 inh inactive.
COc1ccccc1CNC(=O)[C@@H]1CCCN1S(=O)(=O)c1ccccc1F was read as KCNQ2 inh inactive.
CCCc1cc(C(=O)Nc2cc(OC)ccc2OC)cs1 was read as KCNQ2 inh inactive.
COC(=O)c1cc(OC)c(OC)cc1NC(=O)c1cc(-c2ccccc2)nc2ccccc12 was read as KCNQ2 inh inactive.
`O=C(NC(=S)Nc1nc(-c2ccc(Br)cc2)cs1)c1ccco1` gave KCNQ2 enhance 5.08 and KCNQ2 inh inactive.
Screening CCOc1ccccc1NC(=O)c1ccccc1-c1nc(-c2ccccc2)no1 returned KCNQ2 inh inactive.
CCOC(=O)C(NC(=O)c1ccccc1)=C1C=C(C)OC(C)=C1 was read as KCNQ2 enhance 6.82*, KCNQ2 inh inactive, Kir21 confirm inactive, HEK293 Tl flux inactive, CHO-K1 ctr 1.7*, KCNQ1 pot spec -6.8, KCNQ2 pot confirm 8.7*, Kir2-1 sel -32.1 and KCNQ2 W236L MoA inactive.
Screening CNCCCC1Sc2ccccc2Oc2ccccc21 (stereo not drawn) returned KCNQ2 enhance 0.13, KCNQ2 inh inactive, Kir21 confirm 40.5%* and HEK293 Tl flux inactive.
Cc1cc(C)c(S(=O)(=O)N2CCCc3ccccc32)c(C)c1 was read as KCNQ2 inh inactive.
`COc1ccc(NC(=O)CC23CC4CC(CC(Br)(C4)C2)C3)c(OC)c1` gave KCNQ2 enhance 16.1*, KCNQ2 inh inactive, Kir21 confirm inactive, HEK293 Tl flux inactive, CHO-K1 ctr -0.6, KCNQ1 pot spec 2.8*, KCNQ2 pot confirm 72.3*, Kir2-1 sel -29.7 and KCNQ2 W236L MoA inactive.
CCc1cc(Br)ccc1NC(=S)NCCc1ccccc1 was read as KCNQ2 inh inactive, Kir21 confirm 62.0%* and HEK293 Tl flux inactive.
Screening COCc1cc(CN2CCCC(C(=O)Nc3cccc(-n4cnnn4)c3)C2)ccc1OC (stereo not drawn) returned KCNQ2 enhance 0.02 and KCNQ2 inh inactive.
`Cc1ccc(OCC(=O)Oc2c(C)cccc2C)cc1C` gave KCNQ2 enhance 1.96 and KCNQ2 inh inactive.
Screening COc1ccccc1N=Nc1ccc(O)c2ncccc12 returned KCNQ2 enhance 6.72*, KCNQ2 inh inactive, Kir21 confirm inactive, HEK293 Tl flux inactive, CHO-K1 ctr -7.2, KCNQ1 pot spec -21.1, KCNQ2 pot confirm 1.5*, Kir2-1 sel -28.4 and KCNQ2 W236L MoA inactive.
`COc1cc(C(=O)OCC(=O)N2CCC(Cc3ccccc3)CC2)cc(OC)c1OC` gave KCNQ2 enhance 5.64*, KCNQ2 inh inactive, Kir21 confirm inactive, HEK293 Tl flux 67.0%*, CHO-K1 ctr -8.0, KCNQ1 pot spec -14.1, KCNQ2 pot confirm 35.2*, Kir2-1 sel -50.2 and KCNQ2 W236L MoA inactive.
COc1ccc(O[C@H]2C=C[C@@H](c3ccccc3)O[C@@H]2COC(=O)CC/C(C)=N/OC[C@@H](O)COCc2ccco2)cc1 was read as KCNQ2 inh inactive.
COc1ccc(OC)c(N/C=C/C(=C(C#N)C#N)N(C)C)c1 was read as KCNQ2 inh inactive.
COc1ccc(NC(=O)Cc2nnc(SCC(=O)NC3=NCCS3)n2C)cc1 was read as KCNQ2 enhance 0.36 and KCNQ2 inh inactive.
Screening COc1ccccc1NS(=O)(=O)c1cccc(-n2c(O)c(C=Nc3ccccc3C(=O)O)c3ccccc3c2=O)c1 returned KCNQ2 inh inactive.
For Cc1ccc(C(=O)Sc2cccccc2=O)cc1 the results were KCNQ2 enhance 11.2*, KCNQ2 inh inactive, CHO-K1 ctr -11.7, KCNQ1 pot spec -20.7, KCNQ2 pot confirm 84.7*, Kir2-1 sel -45.6 and KCNQ2 W236L MoA inactive.
Screening COCCNC(=O)/C(C#N)=C/c1ccc(OC(=O)c2cccs2)c(OC)c1 returned KCNQ2 inh inactive, Kir21 confirm inactive and HEK293 Tl flux inactive.
`O=C1CC(c2cccs2)Cc2nc(NC(=O)C3CC3)ncc21` (stereo not drawn) gave KCNQ2 inh inactive.
Screening Cc1cc(C(=O)O)cc(S(=O)(=O)Nc2ccccc2C(=O)NC(C)c2ccccc2)c1C (stereo not drawn) returned KCNQ2 enhance 1.25 and KCNQ2 inh inactive.

High-throughput results from PubChem.
